The values that follow come from PubChem BioAssay (NCI).

Assay in all cases: NCI-60 one-dose screen, 48 h (100 = growth as untreated, 0 = no growth, -100 = all killed)
Common to all, as to conditions: 10 µM unless noted

In assay [1] the test system is HCT-15 colon.
Assay [2] deals with HT29 colon.
The subject of assay [3] is SNB-75 CNS.
Assay [4] has as its system SNB-19 CNS.
Assay [5] relates to U251 CNS.
The test system of assay [6] is PC-3 prostate.
For assay [7], the system named is UACC-62 melanoma.
Assay [8] concerns LOX IMVI melanoma.
The test system of assay [9] is SK-MEL-28 melanoma.
Assay [10] concerns SK-MEL-2 melanoma.
In assay [11] the test system is EKVX NSCLC.
Assay [12] deals with SN12C renal.
Assay [13] has as its system UO-31 renal.
Assay [14] deals with TK-10 renal.
Assay [15] deals with ACHN renal.
The test system of assay [16] is CAKI-1 renal.
Assay [17] relates to A498 renal.
Assay [18] concerns CCRF-CEM leukemia.
Assay [19] deals with MOLT-4 leukemia.
The test system of assay [20] is SK-MEL-5 melanoma.

The panel holds about 83,000 compounds, 20% with a hit somewhere; the sample as a whole holds those more often.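 Note: values are percent growth. 100 is the growth of untreated cells, values between 100 and 0 indicate rising inhibition; between -100 and 0 indicates cell death.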 Values without a mark were called inactive. The source made the active and inactive calls. Rule for the calls: active = growth percent below 10; inactive = the rest.

Turning to `CC(C)c1ccc(NC(=O)Cc2ccc(Nc3ncnc4cc(-c5cnn(CCN(C)C)c5)ccc34)cc2)cc1`, the growth in assay [1] was -53.1% [30 µM] (active); in assay [2], -45.4% [30 µM] (active); in assay [3], -82.6% [30 µM] (active); in assay [4] it was -86.1% [30 µM] (active); in assay [5], -65.7% [30 µM] (active); in [6], -78.1% [30 µM] (active). Further, the growth in assay [7] is -89.1% [30 µM] (active); in assay [8], -65.1% [30 µM] (active); in assay [9] it was -82.2% [30 µM] (active); in assay [10], 65.7% [30 µM]; in assay [11], -49.6% [30 µM] (active); in [12], -95.9% [30 µM] (active). For the same compound, the growth in assay [13] was -72.9% [30 µM] (active); in [14], -57.3% [30 µM] (active); in [15], -71.5% [30 µM] (active); in assay [16] it was -40.7% [30 µM] (active); in assay [17] it was 42.2% [30 µM]; in assay [18], -28.2% [30 µM] (active). Besides, in assay [19], the growth is -50.9% [30 µM] (active).
For `O=S(=O)(Cc1ccccc1)c1nc2ccccc2s1`, the growth in assay [1] was 33.3%; in assay [2] it was 25.6%; in assay [3], 90%; in assay [4], 97.1%; in [5], 92.1%; in assay [6] it was 79.5%. Further, the growth was 67.4% in assay [20]; 10.8% in assay [8]; 93.8% in [9]; 57.7% in [10]; 99.3% in [11]; 35.5% in assay [12]. In addition, the growth in assay [13] is 49.9%; in assay [14] it was 98%; in [17], 111%; in [18], 15.4%; in assay [19], 14.1%.
Take `c1ccc([P+](CCCc2n(Cc3ccc4ccccc4c3)c3ccccc3[n+]2Cc2ccc3ccccc3c2)(c2ccccc2)c2ccccc2)cc1`: the growth is 85.5% in [1]; 23.9% in [2]; 91% in assay [3]; 38.5% in assay [4]; 46.5% in assay [5]; 67.5% in [6]. Further, the growth in assay [7] is 37.8%; in [8], 13.8%; in assay [9], 37.1%; in [10], 100%; in [11], 59.4%; in assay [12], 55%. The growth in assay [13] is 61.2%; in assay [14], 89.2%; in assay [15] it was 81.4%; in assay [16], 79.9%; in [17], 67.2%; in [18], 43.2%. For the same compound, in assay [19], the growth was 57.6%.
`CCCCS(=O)(=O)Oc1ccc(-c2nc(C)c(C(=O)OCC)s2)cc1C=O`: the growth was 50.6% in [1]; 18.5% in [2]; 89% in assay [3]; 53.8% in assay [4]; 49.6% in assay [5]; 53.9% in assay [6]. In addition, the growth in assay [7] was 64.6%; in assay [8], 28.3%; in assay [9] it was 90%; in assay [10], 97.2%; in [11], 92.1%; in assay [12] it was 57.1%. The growth in assay [13] is 57.7%; in [14], 68.8%; in [15], 62.7%; in assay [16] it was 63.7%; in [17], 77.5%; in [18], 15.3%. Further, the growth in assay [19] is 32.1%.
`Cc1nc(Nc2ccc(NC(=S)Nc3ccccc3)cc2)nc2nc(Nc3cccc(Cl)c3)[nH]c(=O)c12`: the growth in assay [1] was 98.2%; in assay [2] it was 114%; in [3], 84.7%; in [4], 102%; in [5] it was 92%; in assay [6] it was 93.1%. Besides, the growth in [20] is 102%; in assay [8], 92%; in [9], 93.2%; in assay [10], 88.8%; in assay [11] it was 119%; in [12], 97.4%. Moreover, the growth was 96.4% in assay [13]; 142% in [14]; 96.7% in assay [15]; 91.3% in assay [17]; 81.2% in assay [18]; 64.9% in assay [19].
On to `CCCCN(CCCC)CCCn1c(=O)c2sc3ncccc3c2n2nnc(-c3ccccc3)c12`, for which the growth in [1] was 99.8%; in [2], 74.4%; in assay [3], 86.1%; in assay [4], 101%; in [5] it was 95.3%; in assay [6], 91.3%. Further, the growth in assay [20] was 107%; in assay [8] it was 110%; in assay [9], 98.4%; in assay [10], 107%; in assay [11], -3.24% (active); in assay [12], 99.3%. The growth in assay [13] was 48.1%; in assay [15] it was 97%; in assay [16] it was -87.9% (active); in assay [17], 117%; in assay [18], 90.8%; in assay [19] it was 94.5%.
Turning to `O=C(NCCOCCOCCNc1cccc2c1C(=O)N(C1CCCNC1=O)C2=O)c1cc2c(o1)C(=O)c1ccccc1C2=O` (stereo unspecified), the growth in [1] was -65.3% (active); in [2], 2.43% (active); in assay [3] it was -98.3% (active); in [4] it was 3.8% (active); in [5], -36.4% (active); in assay [6], 4.67% (active). Besides, the growth is -98.7% (active) in [20]; -59% (active) in [8]; -28.6% (active) in assay [9]; -13.6% (active) in [10]; 17.7% in [11]; -74.3% (active) in assay [12]. In addition, the growth in assay [13] was -19.8% (active); in [14], 8.39% (active); in assay [15], 14%; in assay [16], -10.1% (active); in assay [18], 14.9%; in assay [19], 8.89% (active).
For `COc1ccc(-n2nnc(C(=O)NCCc3c[nH]c4ccc(F)cc34)c2C)cc1`, the growth in assay [1] was 104%; in assay [2], 86.4%; in assay [3], 93.7%; in [4], 105%; in [5], 92.4%; in assay [6], 87.4%. Moreover, the growth in assay [20] was 102%; in [8], 98.6%; in [9] it was 109%; in assay [10], 91.6%; in assay [11] it was 102%; in assay [12], 103%. In addition, the growth was 83.5% in assay [13]; 96.2% in assay [14]; 102% in [15]; 91.7% in assay [16]; 100% in assay [17]; 87.9% in assay [18]. For the same compound, the growth in assay [19] is 87.9%.
With `CCNCCNc1cc(-c2ccc(C(F)(F)F)cc2)c(C#N)c2nc3cc(Cl)c(Cl)cc3n12`, the growth in assay [1] is -80.1% (active); in assay [2], -85.5% (active); in assay [3] it was -93.7% (active); in assay [4], -62.7% (active); in assay [5], -94% (active); in assay [6] it was -88.4% (active). In addition, the growth in assay [20] was -98.9% (active); in assay [8], -74% (active); in assay [9], -96.5% (active); in [11], -94.2% (active); in assay [12], -70.9% (active); in [13], -92.5% (active). Also, the growth is -94.7% (active) in assay [14]; -100% (active) in assay [15]; -91.5% (active) in [16]; -40.5% (active) in [17]; -48.4% (active) in [18]; -56.8% (active) in assay [19].
In the case of `COc1ccc(/C(C)=C(\c2ccc(Cl)cc2)c2ccc(OCCN3CCCCCC3)cc2)cc1F`, the growth in [1] was -23.9% (active); in assay [2] it was 10%; in assay [3], 75.6%; in assay [4], 65.9%; in assay [5] it was 39.8%; in [6], 41%. The growth is 48.2% in [7]; -47% (active) in assay [8]; 26% in assay [9]; 74.5% in assay [10]; 57.7% in assay [11]; 57.4% in [12]. Also, the growth in [13] is 32.4%; in assay [14] it was 81.7%; in [15], 64.5%; in assay [16] it was 22.6%; in [17] it was 77.6%; in assay [18] it was 36.2%. Further, in assay [19], the growth is 26.6%.
`O=C1c2cccc3c(-c4ccc(-c5nc6c7ccccc7c7ccccc7c6[nH]5)cc4)ccc(c23)C(=O)N1CCN1CCNCC1`: the growth in assay [1] is 40.9%; in [2] it was 5.47% (active); in [3], 103%; in assay [4] it was 103%; in [5] it was 62.1%; in assay [6], 66.6%. Further, the growth is 106% in assay [7]; -55.8% (active) in assay [8]; 119% in assay [9]; 105% in [10]; 97% in [11]; 93.4% in assay [12]. In addition, the growth was 94.2% in assay [13]; 104% in [14]; 71.7% in assay [15]; 91.4% in [16]; 107% in assay [17]; 37.5% in [18]. Also, the growth in assay [19] is 53.4%.
Regarding `COc1ccc(-n2sc(=O)n(Cc3ccc(COC(=O)C(C)c4ccc(CC(C)C)cc4)cc3)c2=O)cc1` (stereo unspecified), the growth is 36.3% in [1]; 22% in assay [2]; 46.7% in assay [3]; 80.5% in assay [4]; 75.3% in assay [5]; 61.7% in assay [6]. Also, the growth in [7] was 55.2%; in assay [8], -75.9% (active); in assay [9], 52.8%; in assay [10], 89.7%; in [11], 77.4%; in [12], 23.4%. Moreover, the growth was -6.91% (active) in assay [13]; 10.1% in [14]; -44.4% (active) in assay [15]; 30.9% in assay [16]; 83.3% in assay [17]; -22.2% (active) in [18]. For the same compound, the growth in [19] is -18.3% (active).
In the case of `COc1cccc(/C=C2\COc3ccc(O)cc3C2=O)c1OC`, the growth in [1] was 45.4%; in assay [2], 19.2%; in [3], 86.5%; in [4], 67.4%; in assay [5] it was 54.3%; in [6], 56.2%. For the same compound, the growth is 71% in [7]; -19.7% (active) in [8]; 96.6% in assay [9]; 96.4% in [10]; 92.8% in assay [11]; 44.4% in assay [12]. The growth is 58.6% in assay [13]; 89.3% in assay [14]; 54.6% in assay [15]; 63.4% in assay [16]; 90.7% in [17]; 2.69% (active) in assay [18]. In assay [19], the growth is 32.9%.
As for `N#C/C(=C\c1ccc(Br)cc1)n1nnc2ccccc21`, the growth was 2.5% (active) in assay [1]; 3.79% (active) in assay [2]; 24.8% in [3]; 29% in assay [4]; -35.7% (active) in [5]; 12.7% in assay [6]. In addition, the growth in assay [20] is 6.25% (active); in assay [8], -75% (active); in assay [9], 6.49% (active); in assay [10], -1.82% (active); in assay [11], 20%; in assay [12], 8.47% (active). Further, the growth in [13] is -13.6% (active); in assay [14], 1.55% (active); in [15], -16.7% (active); in assay [16] it was 1.73% (active); in [18], 8.29% (active); in assay [19] it was 9.75% (active).
For the compound `O=C(NCc1cccnc1)c1cc(-c2csc3c(=O)cc(N4CCOCC4)oc23)cc2c1OCCO2`, the growth in [1] is 66.5%; in assay [2], 18%; in assay [3], -9.26% (active); in assay [4], 47.5%; in assay [5], 51.8%; in assay [6] it was 38.6%. For the same compound, the growth in assay [20] is 39.6%; in assay [9], 49%; in assay [10], 51.1%; in [11] it was 62.5%; in [12], 41.7%; in assay [13] it was 30.3%. Also, the growth in assay [14] was 14.1%; in assay [15], 34.5%; in assay [16], 31.1%; in [17], 39.9%; in assay [18], 39.6%.
